# Lassa entry inh: qHTS for Inhibitors of binding or entry into cells for Lassa Virus | Lassa virus pseudotype entry inhibition, cell reporter | hit rate 1.2% among 300,000 | AID 540256, 2011 | Potency, µM (highest dose often 37.9 µM), usual class: inhibitors; calls by dose curve; tested in HEK293 cells; further: nearly all actives have a fitted effect of over 50% in size
# CHX counter: Cycloheximide Counterscreen for Small Molecule Inhibitors of Shiga Toxin; max response, %; AID 2314, 2010; hit rate 12% among 300,000; cell reporter, cycloheximide protein synthesis inhibition counterscreen; in the data active means max response mostly above about 13%, no sharp cut-off; inactive means mostly below about 14%; further: read at 38.3 µM for the half of the compounds with a filed dose
# Marburg entry inh: qHTS for inhibitors of binding or entry into cells for Marburg Virus. Marburg virus pseudotyped entry inhibition, cell reporter. Potency, µM (highest dose often 37.8 µM), actives largely listed as inhibitors. hit rate 1.8% among 300,000; calls by dose curve; tested in HEK293 cells
# Shiga toxin inh: A qHTS for Small Molecule Inhibitors of Shiga Toxin; AID 2315, 2010; Vero cells, Shiga toxin protein synthesis inhibition reporter; inhibition, % at 38.7 µM; hit rate 9.2% among 290,000; in the data active means inhibition mostly above about 28%, no sharp cut-off; inactive means mostly below about 43%
# FMDV inh: High Throughput Screening for Foot and Mouth Disease Virus Antivirals | AID 1159524, 2015 | FMDV antiviral cell-based qHTS | hit rate 1.2% among 410,000 | Potency, µM (highest dose often 57.9 µM), actives largely listed as inhibitors; calls by dose curve; tested in HEK293T cells; further: read-out not given here; nearly all actives have a fitted effect of over 45% in size
# HCV inhibitor: qHTS Assay for Inhibitors of Hepatitis C Virus (HCV). AID 651820, 2012. Potency, µM (titrated, usually from 41.8 µM), hits mostly inhibitors. hit rate 3.4% among 340,000. Huh7.5.1 HCVcc-Cre infection, luciferase reporter, 44 h; active means well fitted inhibition curve with a large enough effect; inconclusive means small, poorly fitted or top-dose-only effect, or another doubt; inactive means no such curve, though single readings can be large or run the other way
#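 A cell-based infection assay in which seeded cells (1,000 per well) receive test compound after 4 h, are inoculated with HCVcc-Cre at approximately 0.5 moi, and are incubated 44 h before luminescence detection.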
# A number is an active result; i = inactive; ? = inconclusive; nt = no result given; ! = not confirmed by another sample. Only some compounds are listed: those with a hit (about 13% of all), similar ones and a draw of the others.
SMILES,Lassa entry inh,CHX counter,Marburg entry inh,Shiga toxin inh,FMDV inh,HCV inhibitor
C/C(=N\NC(=O)COc1ccc(C(C)(C)C)cc1)c1ccc(N2CCOCC2)cc1,1.3µM,24,i,i,i,i
Cc1nn(-c2nc3ccccc3s2)c(N)c1-c1ccc(Cl)cc1,i,33,i,54,i,i
COc1ccc(CNCCc2ccc(Cl)cc2)cc1OCc1ccccc1,?,i,?,i,i,?
CCOCCCN1C(=O)c2ccccc2CC1(C)C(=O)NC1CCCCC1 (centres undefined),nt,nt,?,nt,i,nt
C#CCNS(=O)(=O)c1ccc(F)cc1Br,i,nt,nt,nt,i,i
Cc1ccc(NC(=O)c2nc(S(=O)(=O)Cc3ccccc3C)ncc2Cl)cc1C,?,37,?,39,40µM,?
CC(=O)Nc1ccc(OCC(O)CN2CCN(c3cccc(Cl)c3)CC2)cc1 (centres undefined),i,i,i,i,i,i
Cc1ccc(S(=O)(=O)N2CCN(C(=O)c3ccccc3OCc3c(C)noc3C)CC2)cc1C,?,nt,i,nt,i,i
COc1cccc(/C=C(/C#N)c2nc3ccccc3[nH]2)c1OC(C)C(=O)O (centres undefined),nt,26,nt,58,i,i
COc1ccc(N(C)C(=O)c2oc(=O)c3ccccc3c2-c2ccc(C)cc2)c(OC)c1,?,i,i,i,?,10µM
O=C(O)C1=C[C@H](c2ccc3c(c2)OCO3)C[C@H](OCc2ccc(CO)cc2)O1,nt,nt,nt,nt,i,?
ClC1(Cl)CC1CSc1nc2ccccc2[nH]1 (centres undefined),nt,42,i,i,i,i
O=C(O)CCCC(=O)Nc1ccc(N2CCCC2)cc1,i,i,i,i,i,i
Cc1cc(-c2ccccc2)c(C#N)c(N)n1,i,i,?,i,i,7.9µM
Cc1cc(C)nc(N/N=C/c2c[nH]c3ccccc23)n1,i,20,i,i,i,i
O=C(OCC(=O)N1CCN(C(=O)c2ccco2)CC1)c1cc(F)c(F)cc1Cl,i,nt,i,nt,i,i
Cc1ccc(CC(=O)Nc2nccs2)cc1C,i,i,i,i,i,i
CCCC(=O)Nc1nc2ccc(OCC)cc2s1,?,46,?,73,i,i
COc1cc(Cl)c(CNC[C@H]2O[C@@H](n3ccc(=O)[nH]c3=O)[C@H](O)[C@@H]2O)c(Cl)c1O,nt,nt,nt,nt,i,i
Cc1ccc(C(=O)Nc2ccc(N3CCCC3)cc2)cc1,i,26.0,i,68.8,i,i
O=[N+]([O-])c1cc([N+](=O)[O-])c2cccnc2c1Oc1ccccc1O,?,i,?,i,16µM,?
COc1ccc(N(CC(=O)NC2CC3CCC2C3)S(=O)(=O)c2ccc(C)cc2)cc1 (centres undefined),?,i,?,i,i,i
COc1ccc(NC(=O)CSCc2ccc(C)cc2)cc1,?,i,i,i,i,i
Cc1nc(NC(=O)CSc2nnc(-c3ccccc3)c(-c3ccccc3)n2)c(Cl)cc1Cl,i,i,i,i,i,i
O=C(COC(=O)c1ccccc1Nc1cccc(C(F)(F)F)c1)NCc1ccco1,?,17,i,i,?,?
SMILES,Lassa entry inh,CHX counter,Marburg entry inh,Shiga toxin inh,FMDV inh,HCV inhibitor
Cc1cccc(CNC(=O)CCCN2C(=O)CCn3nc(-c4cn(C)c5ccccc45)cc32)c1,i,nt,nt,nt,i,nt
c1ccc(Cn2nc(-c3ccccc3)nc2-c2ccccc2)cc1,?,54,?,52,i,i
O=[N+]([O-])c1cccc(/C([O-])=C(/C(=S)Nc2cccc3ccccc23)[n+]2ccccc2)c1,i,27,i,64,i,?
Cc1cccc(N(C(=O)CCC(=O)Nc2nccs2)C(C(=O)NC(C)(C)C)c2ccc(O)cc2)c1 (centres undefined),?,i,2.8µM,i,i,i
O=C(CCN1C(=O)c2ccccc2C1=O)N1CCCCCC1,i,13,i,i,i,i
CCOC(=O)c1ccc(NC(=S)N(CCCN2CCCC2)Cc2ccco2)cc1,i,i,?,i,i,10µM
CC(=O)OC1CC(C)N(C(=O)c2ccccc2)c2ccc(C)cc21 (centres undefined),i,i,?,i,?,i
O=C(Nc1ccc(S(=O)(=O)Nc2nccs2)cc1)c1ccc(S(=O)(=O)N2CCOCC2)cc1,i,i,i,i,i,i
N=c1c(C(=O)NCc2ccc(F)cc2)cc2c(=O)n3ccccc3nc2n1Cc1ccco1,i,i,?,i,?,1µM
CCc1ccc(NC(=O)C2CCCN2C(=O)NC2CCCCC2)cc1 (centres undefined),i,i,i,i,i,i
Cn1cc(CNC(=O)c2cc(COc3ccc4c(c3)CCCC4)on2)cn1,i,23,i,i,i,i
COc1cccc(OCc2cc(C(=O)N3CCN(c4ccccc4O)CC3)no2)c1,?,50,i,107,i,?
O=C(CCNS(=O)(=O)c1ccc2c(c1)CCN2C(=O)C1CC1)N1CCN(c2cccc(C(F)(F)F)c2)CC1,i,nt,nt,nt,?,nt
CCN1C(=C2C(=O)c3ccccc3C2=O)C=Cc2ccccc21,i,24.6,i,38.9,i,i
Cc1ccc(-n2cc(CNCC3CC(=O)N(C4CC4)C3)c(-c3cccc(C)c3)n2)cc1 (centres undefined),nt,i,nt,i,i,i
Cc1nnc(OCc2nc3ccccc3n2C)c2ccccc12,i,33,i,68,i,i
O=c1[nH]c2ccccc2nc1-c1cccs1,i,43,i,120,i,i
CCCC(C(=O)NC1CCCC1)N(CCN(CC)CC)C(=O)c1snc(C(N)=O)c1N (centres undefined),i,i,i,i,i,i
CCc1ccc(-n2c(=O)c3ccccc3n(Cc3ccccc3C#N)c2=O)cc1,i,nt,i,nt,i,nt
O=C(NCCCN1CCN(Cc2ccccc2)CC1)c1nnc(Cc2c(F)cccc2Cl)o1,i,i,i,i,i,i
Cc1cc(CSCc2ccc(Cl)cc2)no1,nt,23.1,nt,i,i,i
O=C1/C(=C\c2ccccc2)SC(=S)N1CCC(=O)N1CCCCC1CCO (centres undefined),nt,35.2,nt,38.6,i,i
COC(=O)c1cc2oc3ccccc3c2n1CC(=O)Nc1ccc(N(C)C)cc1,nt,nt,i,nt,i,nt
CC(C)OC(=O)Nc1ccc2c(c1)N(C(=O)N1CCN(C)CC1)c1ccccc1CC2,?,30,?,i,i,?
COc1ccc(N(CC(=O)NCC2CCCO2)S(=O)(=O)c2c(C)noc2C)cc1 (centres undefined),i,i,i,i,i,i
SMILES,Lassa entry inh,CHX counter,Marburg entry inh,Shiga toxin inh,FMDV inh,HCV inhibitor
CC(=O)N(c1ccccc1)c1nc(/C=C/C(=O)Nc2c(C)cc(C)cc2C)cs1,i,i,?,i,i,?
CCc1ccc(/C=N/NC(=O)c2ccccn2)cc1,1.4µM,i,?,i,13µM,i
Cc1ccnc(NC(=O)CNC(=O)c2cccs2)c1,i,nt,i,nt,i,i
COc1ccccc1-c1nnc(NC(=O)OCC(C)C)s1,i,i,i,i,i,i
CC(=O)Nc1ccc(NC(=O)CCCSc2nc3ccccc3s2)cc1,i,18.9,i,i,i,?
Cc1ccc(CN(C)C(=O)CC2C(=O)NCCN2CC2CCCCC2)cc1 (centres undefined),i,i,i,i,i,i

# Screens (PubChem)
